According to PubChem BioAssay (NCATS):
Results filed as inconclusive are left out. Activity calls are given as the source filed them. Calls follow the shape of the dose curve; as a rule, active = well fitted curve in the direction sought with a large enough effect; inconclusive = small, poorly fitted or top-dose-only effect, or another doubt; inactive = no such curve, though single readings can be large; an effect the other way counts as inactive or inconclusive.

How the values were obtained:
[1] = molecular target: Phospholipid hydroperoxide glutathione peroxidase GPX4 (Homo sapiens) (UniProt P36969); test: Primary qHTS Assay for Inhibitors of Recombinant Selenoprotein Glutathione Peroxidase 4 (GPX4) (AID 1845192); also: nearly all actives have a fitted effect of over 65% in size; as to activity change, negative = inhibition: series mostly up to about 50 µM; % is scaled to controls: 0 for no effect and ±100 for the full control effect
Method in brief: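 GR-coupled readout: 100 nM GR, 1 mM GSH, 0.5 mM NADPH; NADPH fluorescence (ex 340/em 450 nm) read at t=0 and after 15 min RT. GPX4 200 nM, preincubated 30 min with compound; substrate 0.5 mM CHP.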

[2] = molecular target: Luciferin 4-monooxygenase (Photinus pyralis) (UniProt P08659); test: Primary firefly luciferase (FLuc) qHTS assay for identification of artifact compounds. (AID 1845220); also: nearly all actives have a fitted effect of over 60% in size;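 as to activity change, negative = inhibition: series mostly up to about 54 µM; plate controls were DMSO vehicle for no effect and no enzyme for full effect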
Method in brief: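 In this counter-screen for luciferase artifacts, test compounds met substrate (10 uM each luciferin and ATP) before 10 nM enzyme started the reaction. Light output was measured 5 min later.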

[3] = Primary fluorescence-based thiol-reactive (MSTI) qHTS assay for identification of artifact compounds. (AID 1845221); also: nearly all actives have a fitted effect of over 65% in size; also: potency is read from the fitted curve at half-maximal effect;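 as to activity change, negative = thiol reactive: series mostly up to about 54 µM; thiol-reactive compounds lower the probe fluorescence signal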
Method in brief: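 In PBS pH 7.4 with 2% DMSO, each compound met 4 uM MSTI for one hour at ambient temperature, shielded from light, before fluorescence detection.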

[4] = system: Nanoluciferase (engineered Oplophorus gracilirostris luciferase); test: Primary Nanoluciferase (NLuc) qHTS assay for identification of artifact compounds. (AID 1845222);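 also: NLuc secreted into diluted conditioned medium of S16 cells; series mostly up to about 54 µM; 0% = DMSO and -100% = no enzyme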
Method in brief: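 Using secreted nanoluciferase in S16 culture medium (0.22 um filtered, 1:55 dilution), compounds were preincubated 15 min at RT. Signal was generated with Nano-Glo reagent (1:100) over 5 min.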

[5] = Primary redox qHTS assay for identification of artifact compounds. (AID 1845223);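 also: 0% = DMSO and 100% = reference compound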
Method in brief: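 Amplex Red (25 uM) and HRP (250 mU/mL) in HBSS, with compounds for 15 min, then 250 uM DTT for 30 min, room temperature, dark. Fluorescence 525/598 nm read; normalized to DMSO and 10 uM DA3003; Hill fit.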

Sequence of Phospholipid hydroperoxide glutathione peroxidase GPX4 (Homo sapiens) (P36969 whole entry, looked up): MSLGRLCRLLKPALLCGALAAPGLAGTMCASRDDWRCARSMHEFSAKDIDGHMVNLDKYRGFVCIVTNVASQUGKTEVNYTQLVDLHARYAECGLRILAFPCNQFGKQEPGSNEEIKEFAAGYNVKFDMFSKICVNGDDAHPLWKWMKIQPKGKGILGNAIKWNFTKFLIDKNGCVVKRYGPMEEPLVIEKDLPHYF

COc1cc(C2c3cc4c(c(O)c3CC(CO)C2C(=O)O)OCO4)cc(OC)c1O (stereo not given)
active: Potency [3] 10.3 µM
inactive: Potency [1] | Potency [2] | Potency [4] | Potency [5]

CO[C@H]1O[C@@H]2O[C@]3(C)CC[C@H]4[C@H](C)CC[C@@H]([C@H]1C)[C@@]24OO3
inactive: Potency [1] | Potency [2] | Potency [3] | Potency [4] | Potency [5]

CC1(C)CC[C@]2(C(=O)O[C@@H]3O[C@H](CO[C@@H]4O[C@H](CO)[C@@H](O)[C@H](O)[C@H]4O[C@@H]4O[C@H](CO)[C@@H](O)[C@H](O)[C@H]4O)[C@@H](O)[C@H](O[C@@H]4O[C@H](CO)[C@@H](O)[C@H](O)[C@H]4O)[C@H]3O)CC[C@]3(C)C(=CCC4[C@@]5(C)CC[C@@H](O)[C@@](C)(C(=O)O[C@@H]6O[C@H](CO)[C@@H](O)[C@H](O)[C@H]6O)C5CC[C@]43C)[C@@H]2C1 (stereo not given in full)
inactive: outcome [1] inactive [at 9.73 µM] | activity change, negative = inhibition [2] 2.91% [at 11.6 µM] | activity change, negative = thiol reactive [3] 344% [at 11.5 µM] | activity, negative = inhibition [4] 2% [at 11.6 µM] | redox activity (% of DA3003) [5] 5.34% [at 11.5 µM]

C/C=C(\C)C(=O)O[C@H]1[C@@H](O[C@]2(COC(=O)CC(C)C)O[C@H](COC(=O)C(C)CC)[C@@H](OC(C)=O)[C@@H]2O)O[C@H](COC(C)=O)[C@@H](O)[C@@H]1O (stereo not given in full)
inactive: Potency [1] | Potency [2] | Potency [3] | Potency [4] | Potency [5]

O=C(/C=C\n1cnc(-c2cc(C(F)(F)F)cc(C(F)(F)F)c2)n1)N1CC(F)(F)C1
inactive: Potency [1] | Potency [2] | Potency [3] | Potency [4] | Potency [5]

COc1ccc(CNC(=O)c2sc3nc(C)cc(C)c3c2N)cc1
inactive: Potency [1] | Potency [2] | Potency [3] | Potency [4] | Potency [5]

COc1cc2ncnc(N3CCC(Oc4cnc5ccccc5n4)C3)c2cc1OC (stereo not given)
inactive: Potency [1] | Potency [2] | Potency [3] | Potency [4] | Potency [5]

CCOc1cc(C)c(Cl)cc1S(=O)(=O)n1cnc2ccccc21
inactive: Potency [1] | Potency [2] | Potency [3] | Potency [4] | Potency [5]
